Experimental data taken from PubChem BioAssay AID504326 (The Scripps Research Institute Molecular Screening Center, 2011).
In all, about 340,000 compounds went through this assay and about 990 (0.29%) were called active. No stated cut-off is given here; in the data, active means activation above about 18%; inactive means the rest. Only a selection was taken, and actives are over-represented in it overall.

What follows are compounds tested against Mu-type opioid receptor (Homo sapiens) + Delta-type opioid receptor (Homo sapiens) (UniProt P35372+P41143) (assay: inducers of mu-delta opioid receptor heterodimers – cell-based, luminescence, primary screen (AID 504326;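 further: 0% = vehicle-treated cells and 100% = reference agonist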)). Details: cells, OPRM1-OPRD1 heterodimerization, at 9.3 µM, stronger effect = higher value.
Sequence of Mu-type opioid receptor (Homo sapiens) + Delta-type opioid receptor (Homo sapiens) (P35372 whole entry, looked up): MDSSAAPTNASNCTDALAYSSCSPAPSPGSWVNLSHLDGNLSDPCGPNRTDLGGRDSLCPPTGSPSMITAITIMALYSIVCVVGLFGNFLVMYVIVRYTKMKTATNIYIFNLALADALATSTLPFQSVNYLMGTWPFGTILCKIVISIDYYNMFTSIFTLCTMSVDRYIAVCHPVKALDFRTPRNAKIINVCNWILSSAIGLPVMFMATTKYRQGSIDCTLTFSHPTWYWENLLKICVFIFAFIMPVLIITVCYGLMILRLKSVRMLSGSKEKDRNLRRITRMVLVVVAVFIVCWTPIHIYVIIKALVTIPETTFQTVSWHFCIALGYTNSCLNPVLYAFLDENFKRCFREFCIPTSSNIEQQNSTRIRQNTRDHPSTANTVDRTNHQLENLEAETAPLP
Sequence of Mu-type opioid receptor (Homo sapiens) + Delta-type opioid receptor (Homo sapiens) (P41143 whole entry, looked up): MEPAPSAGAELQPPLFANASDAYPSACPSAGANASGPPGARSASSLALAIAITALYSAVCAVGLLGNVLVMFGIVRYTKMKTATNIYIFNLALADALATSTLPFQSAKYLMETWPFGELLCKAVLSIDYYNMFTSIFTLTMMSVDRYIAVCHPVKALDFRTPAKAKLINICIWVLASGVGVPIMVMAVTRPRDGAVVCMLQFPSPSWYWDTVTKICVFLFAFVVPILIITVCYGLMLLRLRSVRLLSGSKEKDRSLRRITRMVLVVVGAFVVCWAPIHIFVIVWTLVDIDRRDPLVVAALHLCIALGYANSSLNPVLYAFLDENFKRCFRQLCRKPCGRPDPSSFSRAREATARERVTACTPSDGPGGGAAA

| SMILES | activation |
| --- | --- |
| O=C(Nc1ccc(OC(F)(F)F)cc1)c1ccc2c(c1)no[n+]2[O-] | 22% (active) |
| COc1ccc2sc(N(CCCN(C)C)C(=O)c3ccc(S(=O)(=O)N(C)C4CCCCC4)cc3)nc2c1 | -0.93% (inactive) |
| OCC1(Cc2ccccc2)CCN(Cc2cc3ccccc3o2)CC1 | 0.65% (inactive) |
| COC(=O)Cn1nc(-c2ccccc2)c2cc(Cl)ccc21 | -1.42% (inactive) |
| Cc1cc(C)c2c(=O)[nH]c(SCC(=O)Nc3ccc(Br)cc3)nc2n1 | 2.08% (inactive) |
| O=C(NCc1ccccn1)c1cnc2sccn2c1=O | -2.49% (inactive) |
| CC(OC(=O)/C=C/c1ccccc1)C(=O)Nc1ccc(C(N)=O)cc1 (configuration not stated) | 34.1% (active) |
| C=C(C)COc1ccc(-c2nc(N)ncc2-c2ccccc2OC)c(O)c1 | 5.76% (inactive) |
| O=C(NC1=CC(=O)c2ccccc2C1=O)c1ccccc1 | 20% (active) |
| CCc1ccc(NC(=O)COC(=O)c2cccs2)cc1 | 0.52% (inactive) |
| COc1ccc(NC(=O)CCC(=O)Nc2cc(OC)c(NC(=O)c3ccco3)cc2OC)c(OC)c1 | 0.82% (inactive) |
| Cc1cc(C)c(S(=O)(=O)N2C=CC(C(F)(F)F)=NCC2)c(C)c1 | 0.24% (inactive) |
| COc1cccc(/C=N/Nc2ccc(S(=O)(=O)Nc3ccccc3C(=O)O)cc2[N+](=O)[O-])c1O | -1.24% (inactive) |
| O=C(Nc1ncccc1O)c1ccc(S(=O)(=O)N2CCCCCC2)cc1 | -4.61% (inactive) |
| c1ccc(-c2ccccc2OCCN2CCCCC2)cc1 | -3.6% (inactive) |
| Clc1ccc(-c2cc(-c3ccccn3)on2)c(Cl)c1 | -0.72% (inactive) |
| CC(NC(=O)Nc1ccccc1)C(c1cccs1)N1CCN(c2ccccc2)CC1 (configuration not stated) | -1.69% (inactive) |
| CCC(C(=O)OCC(=O)Nc1c(Cl)cc(Cl)cc1Cl)c1ccccc1 (configuration not stated) | 6.24% (inactive) |
| N#C/C(=C(/O)COc1cccc2ccccc12)c1nc2ccccc2[nH]1 | 20.5% (active) |
| C[C@H]1CC[C@]2(O[C@@H](CCO)C[C@@H](O)[C@@H]2O)O1 | 3.63% (inactive) |
| C=CCOc1c2ccc(C(=O)N(CC)c3ccc(OC)cc3)cc2nn1C | 0.36% (inactive) |
| COc1ccc(C(CNC(=O)c2ccc(S(=O)(=O)Nc3ccccc3F)cc2)N(C)C)cc1 (configuration not stated) | -3.41% (inactive) |

| SMILES | activation |
| --- | --- |
| CC(=O)c1ccc(S(=O)(=O)Nc2ccc(C(=O)NCC(c3ccccc3)N(C)C)cc2)cc1 (configuration not stated) | 0.68% (inactive) |
| COCCCNc1nc2c(-c3cccc(C(F)(F)F)c3)nnn2c2ccccc12 | -0.55% (inactive) |
| CC(C)(C)OC(=O)CNC(=O)c1[nH]cnc1C(=O)N[C@@H](Cc1ccccc1)C(=O)OCc1ccccc1 | 14.2% (inactive) |
| COCCNC(=O)C(c1ccc(C)cc1)N(C(=O)CCC(=O)Nc1ccccn1)c1cccc(C)c1 (configuration not stated) | -0.25% (inactive) |
| CN(Cc1ccc(F)cc1)C(=O)CN1C(=O)c2ccccc2S1(=O)=O | -2.95% (inactive) |
| CCCN1Cc2cccc(C(=O)NCc3ccccc3)c2C1=O | -0.19% (inactive) |
| O=C(CC(=O)N/N=C\c1cccc(Cl)c1Cl)NCc1ccccc1 | 1.01% (inactive) |
| C=CCOc1ccc(/C=C/C(=O)OC(C)C(=O)Nc2ccc(NC(C)=O)cc2)cc1 (configuration not stated) | -0.11% (inactive) |
| Cc1ccc2nc(-c3ccncc3)cc(C(=O)Nc3ccncc3)c2c1 | 24% (active) |
| CN(Cc1ccccc1)C(=O)c1ccc(COc2ccccc2)cc1 | 1.93% (inactive) |
| CC(=O)NC(NC(=S)Nc1c(C)n(C)n(-c2ccccc2)c1=O)C(Cl)(Cl)Cl (configuration not stated) | -0.74% (inactive) |
| CC(c1ccccn1)N(C)C(=O)c1ccc2nc(Cc3cccc(Cl)c3)oc2c1 (configuration not stated) | -0.53% (inactive) |
| Cc1ccc(CN(C(=O)c2sc3ccccc3c2Cl)C2CCS(=O)(=O)C2)cc1 (configuration not stated) | 26.2% (active) |
| O=C(NCc1cn2ccsc2n1)Nc1cccc(Cl)c1 | -4.06% (inactive) |
| Cc1cc2c(cc1C)N(Cc1ccccc1)C1=NCCCN12 | -3.79% (inactive) |
| COc1ccccc1C(CNC(=O)c1ccc(C)c(S(=O)(=O)N2CCCCC2)c1)N(C)C (configuration not stated) | 33.2% (active) |
| COc1cccc(/C=N/Nc2cc(C)nc(-c3ccccc3O)n2)c1O | 35.6% (active) |
| CC(Sc1nnc(CNC(=O)c2ccccc2F)n1C)C(=O)Nc1nccs1 (configuration not stated) | -0.21% (inactive) |
| COc1ccc(-n2nnnc2CNC(=O)c2ccc3ccccc3c2)cc1 | -0.36% (inactive) |
| O=C(C1CC1)N1N=C2CCCCC2C1(O)C(F)(F)F (configuration not stated) | -1.35% (inactive) |
| O=C(CC(c1ccccc1)c1ccccc1)NCC(O)c1ccc([N+](=O)[O-])cc1 (configuration not stated) | 2.4% (inactive) |
| CC(C)(C)C(=O)NC(NC(=S)Nc1ccc(S(N)(=O)=O)cc1)C(Cl)(Cl)Cl (configuration not stated) | 0.71% (inactive) |

| SMILES | activation |
| --- | --- |
| COc1ccccc1CNC(=O)c1ccc(Cl)c(S(=O)(=O)N2CCCC2)c1 | -1.63% (inactive) |
| COCCCNC(=O)Cn1cc(/C=C(\C#N)C(=O)N2CCN(c3ccccc3)CC2)c2ccccc21 | -0.49% (inactive) |
| COc1ccccc1C(=O)COC(=O)COc1ccc(C#N)cc1 | -3.44% (inactive) |
| O=C1N/C(=C/c2cccs2)C(=O)N1Cc1ccc(F)cc1 | 18.9% (active) |
| CS(=O)(=O)N(C(=O)NC(=O)NC1CCS(=O)(=O)C1)C1CCCCC1 (configuration not stated) | 1.27% (inactive) |
| Cc1c(C(=O)c2cccc([N+](=O)[O-])c2)c2ccccn2c1CCC#N | -2.59% (inactive) |
| Cc1ccc(OCC(=O)Nc2ccc(NC(=O)c3cccs3)cc2)c(C)c1 | 19.7% (active) |
| CCN(CC)P(=O)(Nc1ccc(SC(F)F)cc1)c1ccc(N(C)C)cc1NC(=O)c1ccco1 (configuration not stated) | -0.5% (inactive) |
| COc1cccc(CC2(CO)CCCN(Cc3nc(-c4cccs4)oc3C)C2)c1 (configuration not stated) | 0.45% (inactive) |
| CCC(C(=O)OCC(=O)Nc1ccc(C(=O)Nc2ccc(OC)cc2)cc1)c1ccccc1 (configuration not stated) | 19.4% (active) |
| Cc1ccc(N=C2NC(=O)c3cccc([N+](=O)[O-])c32)cc1 | -1.31% (inactive) |
| CNC(=O)NC(=O)C(C)N1CCN(C/C=C/c2ccccc2)CC1 (configuration not stated) | 0.24% (inactive) |
| Cc1cccc(Oc2c([N+](=O)[O-])c(=O)n(C)c3ccccc23)c1 | 1.78% (inactive) |
| CCn1nnnc1SCC(=O)Nc1ccc(N(C)C)cc1 | -1.37% (inactive) |
| CCCC1(C(=O)OC)NC(c2ccco2)C2C(=O)N(C)C(=O)C21 (configuration not stated) | -1.73% (inactive) |
| O=C(Nc1ccncc1)c1cc(-c2ccccn2)nc2ccc(Br)cc12 | -0.71% (inactive) |
| CCOc1ccc(C(=O)Nc2ccc(S(=O)(=O)NCC3CCCO3)cc2)cc1OCC (configuration not stated) | -4.05% (inactive) |
| CC(OC(=O)/C=C/c1ccccc1)C(=O)NC1CCCCC1C (configuration not stated) | -0.81% (inactive) |
| O=C(N1CCOCC1)N(Cc1ccccc1)c1ccccn1 | -1.92% (inactive) |
| Cc1ccn(C(CC(=O)c2ccc(Br)cc2)C(=O)O)n1 (configuration not stated) | -1.91% (inactive) |
| CN(C)CCCN(C(=O)c1ccc(S(=O)(=O)N2CCCCCC2)cc1)c1nc2ccc(Br)cc2s1 | 1.54% (inactive) |
| CCc1nc2ccccc2c(C(=O)OC2CCCCC2=O)c1C (configuration not stated) | -2.96% (inactive) |

| SMILES | activation |
| --- | --- |
| COC(=O)C1=NNC2(c3ccc(C)cc3)C(=O)N(c3cccc(C)c3C)C(=O)C12 (configuration not stated) | -4.85% (inactive) |
| COC(=O)CCCC1=CC2=C(c3ccccc3)C(=O)C(C)(OC(=O)C3CCCC3)C(=O)C2=CN1c1ccc(OC)cc1 (configuration not stated) | -1.53% (inactive) |
| COc1ccc(C(CCN(Cc2ccc(OC)c(OC)c2)C(=O)CCl)c2ccccc2)cc1 (configuration not stated) | 91.3% (active) |
| CCNC(=O)CN(c1ccc(C)cc1)S(=O)(=O)c1ccc(SC)cc1 | -4.37% (inactive) |
| CCC(C)(C)C1CCC(=NNC(=O)c2ccc(Br)o2)CC1 (configuration not stated) | -0.98% (inactive) |
| CCOC(=O)C1=C(C)c2ccccc2OC1(C)C(=O)OCC (configuration not stated) | -0.33% (inactive) |
| CCOC(=O)c1c(C)[nH]c2c1-c1ccccc1C(=O)C2=O | 22.6% (active) |
| CCOC(=O)Cc1ncccc1C(=O)Nc1ccc(OC(F)(F)F)cc1 | -3.8% (inactive) |
| Cc1ccc(C)c(S(=O)(=O)Nc2cccc(-n3cnnn3)c2)c1 | -2.5% (inactive) |
| COc1ccc(C2Nc3ccccc3C(=O)N2c2ccc(F)cc2)cc1Cn1nnc2ccccc21 (configuration not stated) | 29.4% (active) |
| CC(=O)c1ccc(NC(=O)C(C)NCc2ccc(Cl)cc2)cc1 (configuration not stated) | -0.65% (inactive) |
| COCC(=O)Nc1ccc(Br)cc1 | -3.01% (inactive) |
| Cc1ccc(C(=O)NCC(c2cccs2)N(C)C)cc1S(=O)(=O)N1CCOCC1 (configuration not stated) | 7.26% (inactive) |
| Clc1ccc(C2[C@H]3CN(CC4CCCCC4)[C@H](c4ccccc4)C34CC2(c2cccnc2)C4)cn1 (some centres not stated) | -1.67% (inactive) |
| CCN(CC(=O)Nc1ccc(S(=O)(=O)N2CCCC2)cc1)CC(=O)Nc1cccc(OC)c1 | -3.32% (inactive) |
| Cc1ccc(NC(=S)NC(NC(=O)Cc2cccc3ccccc23)C(Cl)(Cl)Cl)cc1 (configuration not stated) | 43.3% (active) |
| CC(C)(C)NS(=O)(=O)c1ccc(NC(=O)C2CCCO2)cc1 (configuration not stated) | 0.39% (inactive) |
| Cc1ccc(S(=O)(=O)NC(C(=O)N2CCOCCOCCOCCOCC2)c2ccccc2)cc1 (configuration not stated) | -1.61% (inactive) |
| COc1cc(C(=O)N(Cc2ccc(N(C)C)cc2)C2CCS(=O)(=O)C2)cc(OC)c1OC (configuration not stated) | -1.82% (inactive) |
| COc1ccc(/C=C/C(=O)Nc2ccc(C34CC5CC(CC(O)(C5)C3)C4)cc2)cc1OC | 3.53% (inactive) |
| CN1CCN(c2ccc([N+](=O)[O-])c(Sc3nc4ccccc4[nH]3)c2)CC1 | 55.9% (active) |
